Compound activity (PubChem BioAssay)
Sampled rows, rich in hits. Any-hit rate of the full collection: about 2.2%.
CHT PAM: human CHT allosteric activation. 310,000 compounds, 0.49% hits. B-score at 10 µM. CHT-expressing cells, membrane potential dye, choline EC20; active compounds read high; LV-AA mutant CHT in HEK293 cells. Q9GZV3;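 active = initial fluorescence not abnormally high and integrated response B-score, plate-corrected, over 3 SD above library mean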
Target sequence (Q9GZV3 whole entry, looked up): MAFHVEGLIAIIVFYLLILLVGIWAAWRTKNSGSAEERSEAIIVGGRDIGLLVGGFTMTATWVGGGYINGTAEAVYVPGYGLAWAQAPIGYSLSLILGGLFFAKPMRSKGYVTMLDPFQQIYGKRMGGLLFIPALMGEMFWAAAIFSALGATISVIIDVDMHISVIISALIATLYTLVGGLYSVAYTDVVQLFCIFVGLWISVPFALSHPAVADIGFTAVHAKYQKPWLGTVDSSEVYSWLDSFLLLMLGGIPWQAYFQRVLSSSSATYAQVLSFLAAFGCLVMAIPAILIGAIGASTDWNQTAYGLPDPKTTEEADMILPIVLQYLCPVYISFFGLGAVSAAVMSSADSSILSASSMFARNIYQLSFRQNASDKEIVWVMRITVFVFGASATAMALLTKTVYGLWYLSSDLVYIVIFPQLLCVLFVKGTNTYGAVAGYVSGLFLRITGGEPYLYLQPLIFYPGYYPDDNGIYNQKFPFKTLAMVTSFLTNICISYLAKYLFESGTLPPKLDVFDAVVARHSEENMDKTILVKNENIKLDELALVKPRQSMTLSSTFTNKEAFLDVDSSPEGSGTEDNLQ
CHT inh: human CHT choline transport inhibition | Q9GZV3 | CHT-expressing cells, membrane potential dye, choline response; active compounds read low | B-score at 10 µM | 310,000 compounds, 0.86% hits | AID 488975;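 active = B-score over 3 SD under the library average, and starting fluorescence ratio not unusually high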;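 also: choline stimulus applied at its EC90 after an EC20 pre-addition; B-score computed on integrated fluorescence ratio after choline addition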
AI-2 QS mod: Vibrio harveyi AI-2 quorum sensing modulation | Vibrio harveyi JMH597 AI-2 luminescence/OD600 ratio, 9 h; active compounds read low; strain lacks LuxN and CqsS sensors; 0 = neutral-control median | activity change, % at 7.5 µM | 300,000 compounds, 0.4% hits; in the data active = activity change below about -75%, passing the limit was not always enough; inconclusive = no clear call, values can overlap the other calls;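 also: luminescence divided by OD600 gain over 9 h not by final OD600 alone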
HIF activator: HIF pathway transcriptional activation; U2OS HRE-luciferase reporter, luminescence; normalized: DMSO 0%, desferrioxamine 100%; activation, % at 7.5 µM (by protocol); 300,000 compounds, 0.32% hits; AID 1910;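 active = mean activation of at least 10% of the iron chelator positive control signal, with at least half of replicates also reaching 10%; inconclusive = mean and replicate majority disagree about reaching 10%; inactive = mean and most replicates under 10%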
Platelet DG rel: modulates dense granule release in human platelets; human platelet-rich plasma, SFLLRN dense granule ATP release, luminescence; inhibition, %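 (compounds screened at 7.5 µM in platelet-rich plasma)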; 300,000 compounds, 0.22% hits; AID 1663;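 active = mean replicate score, as percent of positive control, at or above 50; inconclusive = mean below 50 but at least one replicate at or above 50; inactive = mean and every replicate below 50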
VLA-4 inh: inhibition in a human VLA-4 binding assay; P13612; VLA-4 expressing cells, ligand binding flow cytometry; inhibition, % (about 7 µM as worked out from the volumes in the protocol); 330,000 compounds, 0.2% hits; in the data active = inhibition above about 50%
CHT act confirm: confirmation of human choline transporter (CHT) activators; AID 504833; CHT-expressing cells, membrane potential dye fluorescence (FDSS); % of choline EC20–EC90 response window; HEK293 expressing CHT LV-AA mutant; choline added at its EC20; activation, % at 10 µM; 2,500 compounds, 91% hits; shares compounds with CHT PAM;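 active = primary screen active, with duplicate mean activation above negative control mean plus 3 SD, cut at about 11% in these data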
HEK293 MP dye: counter-screen for CHT activators: effect in parental HEK293 cells; ratio readout change at 10 µM, hits read low; 2,500 compounds, 62% hits; shares compounds with CHT PAM; AID 623908; membrane potential dye fluorescence (FDSS); measured after EC20 choline addition;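 active = duplicate-averaged ratio beyond 3 SD from buffer wells, up or down, though filed actives are nearly all decreases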
* hit, by the source's call; i = inactive; ? = inconclusive; · = no result shown.

SMILES	CHT PAM	CHT inh	AI-2 QS mod	HIF activator	Platelet DG rel	VLA-4 inh	CHT act confirm	HEK293 MP dye
Cc1ccc2ncnc(-c3ccccc3)c2c1	i	i	-1	0	22	2	·	·
O=C(O)COc1ccc(/C=C/c2nc3ccc([N+](=O)[O-])cc3s2)cc1	6.7*	i	13	0	-3	-19	46*	-52*
C[n+]1cn(/N=C/c2ccccc2)c2ccccc21	6.6*	i	3	2	9	10	56*	-55*
Cc1cc(N2CCN(S(=O)(=O)c3ccccc3)CC2)c2ccccc2n1	10*	i	-14	·	-17	23	53*	-73*
Cc1cc(C(=O)O)cc(S(=O)(=O)Nc2ccccc2C(=O)NC(C)c2ccccc2)c1C (stereo not drawn)	i	i	0	0	-4	-8	·	·
O=C(NCc1nnnn1-c1ccc(Cl)cc1)c1ccc(Br)o1	i	i	18	0	-34	-8	·	·
Cc1ccc(C(=O)CSc2ncn[nH]2)cc1	i	i	20	1	6	12	·	·
Nc1nc(N2CCN(C(=O)c3ccco3)CC2)nc2ccc(Br)cc12	i	i	44	-3	22	-1	20*	-32*
N#CC(C#N)=C1c2cc(S(=O)(=O)NCCO)ccc2-c2ccc(S(=O)(=O)NCCO)cc21	9.5*	i	35	0	-4	-16	54*	-52*
CCC(C)(C)n1nnnc1C(c1cccnc1)N1CCN(c2cccc(C(F)(F)F)c2)CC1 (stereo not drawn)	i	i	28	-1	3	2	12*	i
COc1ccc(S(=O)(=O)N2CCCCCC2)cc1C(=O)N(C)CC(=O)Nc1cc(C)ccc1C	i	i	12	0	-4	26	·	·
O=C(NCCc1csc(-c2ccccc2)n1)c1cccs1	i	i	2	1	-4	4	·	·
Cc1ccc(Oc2ccccc2NC(=O)CSCC(=O)Nc2cc(C)on2)cc1	i	i	17	-5	2	4	0	i
CCNC(=O)CC1C(=O)N(c2cccc(C)c2)C(=O)N1CCC(C)C (stereo not drawn)	i	i	21	-14	-11	23	·	·
c1ccc(-c2nnc(-c3ccccn3)nc2NC2CCCCC2)cc1	i	i	-17	472*	-5	14	-4	i
CCc1ccc(NC(=S)N2CCC(NC(=O)c3ccccc3OC)CC2)cc1	i	i	14	0	-3	-7	·	·
O=C(COC(=O)Cc1cccs1)NCc1ccc(F)cc1	i	i	18	0	20	17	·	·
Cc1cccc2c(=O)cc(C)n(CC(N)=O)c12	11*	i	28	0	0	-5	68*	-78*
Cc1ccccc1C(=O)NCCCNC(=O)c1cnccn1	i	i	-2	0	9	-2	·	·
Oc1c(C(Nc2cccc(C(F)(F)F)c2)c2cccnc2)ccc2cccnc12 (stereo not drawn)	i	i	23	2	-3	2	·	·
CCCC[N+](CC#CCO)(CC#Cc1ccccc1)CCCC	11*	i	9	0	-2	12	74*	i
CCC(=O)N(CCC(c1ccc(C)cc1)c1ccco1)Cc1ccco1 (stereo not drawn)	8.7*	i	35	0	0	23	40*	i
CCOc1ccc(N=Nc2c(=O)[nH]n3c(C)cc(C)nc23)cc1	i	i	20	0	2	-53	42*	-49*
CCOc1ccc(C(C(=O)NC2CCCC2)N(Cc2ccccc2)C(=O)c2nsc(Cl)c2Cl)cc1 (stereo not drawn)	i	i	15	-1	-3	11	1	i
COc1ccc(OC)c(C(c2nnnn2C2CCCC2)N2CCN(c3ccccc3F)CC2)c1 (stereo not drawn)	i	i	27	0	-2	5	35*	i
SMILES	CHT PAM	CHT inh	AI-2 QS mod	HIF activator	Platelet DG rel	VLA-4 inh	CHT act confirm	HEK293 MP dye
Cc1cc(N2CCCCC2)nc(N2CCOCC2)n1	i	i	7	0	0	8	·	·
O=C(Nc1ccc(OCc2ccccc2)cc1)c1ccccc1	i	i	3	1	12	22	·	·
Cc1noc(C)c1COc1cccc(C(=O)OC(C)C(=O)Nc2c(C)n(C)n(-c3ccccc3)c2=O)c1 (stereo not drawn)	i	i	13	·	·	17	·	·
O=C(CSc1nnc(NC(=O)c2c(F)cccc2F)s1)NCc1ccc(F)cc1	i	i	-7	0	7	-13	·	·
CC(=O)N1c2ccc(S(=O)(=O)NCCc3ccc(Cl)cc3)cc2CC1C (stereo not drawn)	i	i	25	0	-14	3	·	·
CCOC(=O)c1ccc(NC(=O)CCS(=O)(=O)c2cccc3nonc23)cc1	i	i	18	-1	-1	-7	·	·
COc1ccccc1N1CCN(c2cc(N3CCCC3)nc(C)n2)CC1	7.5*	i	19	·	-6	10	54*	-48*
Cn1c(=O)n(C)c2cc([N+](=O)[O-])c(N3CCN(C(=O)c4cccc(F)c4)CC3)cc21	i	i	10	-1	2	-1	26*	-39*
COc1ccc(-n2c(-c3ccc(F)cc3)cnc2SCC(=O)NCc2ccco2)cc1	i	i	9	0	3	-7	33*	i
C[n+]1cccc(C2C(C#N)=C(N)Oc3c2ccc2ccccc32)c1 (stereo not drawn)	i	i	19	2	1	-3	43*	-57*
Cc1cc(NC(=O)c2ccc3c(c2)C(=O)N(Cc2cccnc2)C3=O)no1	i	i	41	0	3	13	26*	-27*
Cc1ccccc1OCc1n(CC(=O)OC2CC(C)CCC2C(C)C)c2ccccc2[n+]1C (stereo not drawn)	i	i	18	-1	9	5	14*	i
CCN(CC)CCNS(=O)(=O)c1ccc2c3c(cccc13)C(=O)N2	7.4*	i	4	0	0	-3	73*	-74*
CCOC(=O)C1=C(C)S/C(=C\N(C)C)C1=O	11*	i	9	0	15	22	61*	-54*
CCOC(=O)c1cn(CC)c2ccc(S(=O)(=O)N3CCC(C)CC3)cc2c1=O	i	i	12	0	-1	6	·	·
C=C(C)COc1ccc2c(C)c(CCC(=O)NC3CC3)c(=O)oc2c1	i	i	12	1	-8	11	·	·
CC(Cc1ccccc1)NC(=O)/C=C/c1ccc([N+](=O)[O-])cc1 (stereo not drawn)	i	i	6	0	-13	14	·	·
O=C(NCc1ccc(Cl)cc1)N1CCOCC1	i	i	-3	1	6	0	·	·
Cc1cnc(C(=O)OC(C)C(=O)NC2CCCc3ccccc32)cn1 (stereo not drawn)	i	i	23	0	13	11	·	·
